From ChEMBL document CHEMBL3988442, “University of Dundee, Small-Polar-MMV Screening Library” (2021)
For some assays here: Potency and affinity values are given separately.

Key:
Design in all cases: scale not given: direction of the effect not stated beside the values
[1] = target: Protein translocase subunit SecA (Escherichia coli (strain K12)) (UniProt P10408); experiment: Assay to Identify E. coli SecA ATPase Inhibitors; assay type: functional; conditions: 30 µM
[2] = target: T1, Ubiquitin-activating enzyme e1, putative (Leishmania donovani (strain BPK282A1)) (UniProt E9BSI1); experiment: Leishmania donovani Ubiquitin Activating Enzyme (LdE1); assay type: functional; conditions: 30 µM
T1 sequence (whole entry): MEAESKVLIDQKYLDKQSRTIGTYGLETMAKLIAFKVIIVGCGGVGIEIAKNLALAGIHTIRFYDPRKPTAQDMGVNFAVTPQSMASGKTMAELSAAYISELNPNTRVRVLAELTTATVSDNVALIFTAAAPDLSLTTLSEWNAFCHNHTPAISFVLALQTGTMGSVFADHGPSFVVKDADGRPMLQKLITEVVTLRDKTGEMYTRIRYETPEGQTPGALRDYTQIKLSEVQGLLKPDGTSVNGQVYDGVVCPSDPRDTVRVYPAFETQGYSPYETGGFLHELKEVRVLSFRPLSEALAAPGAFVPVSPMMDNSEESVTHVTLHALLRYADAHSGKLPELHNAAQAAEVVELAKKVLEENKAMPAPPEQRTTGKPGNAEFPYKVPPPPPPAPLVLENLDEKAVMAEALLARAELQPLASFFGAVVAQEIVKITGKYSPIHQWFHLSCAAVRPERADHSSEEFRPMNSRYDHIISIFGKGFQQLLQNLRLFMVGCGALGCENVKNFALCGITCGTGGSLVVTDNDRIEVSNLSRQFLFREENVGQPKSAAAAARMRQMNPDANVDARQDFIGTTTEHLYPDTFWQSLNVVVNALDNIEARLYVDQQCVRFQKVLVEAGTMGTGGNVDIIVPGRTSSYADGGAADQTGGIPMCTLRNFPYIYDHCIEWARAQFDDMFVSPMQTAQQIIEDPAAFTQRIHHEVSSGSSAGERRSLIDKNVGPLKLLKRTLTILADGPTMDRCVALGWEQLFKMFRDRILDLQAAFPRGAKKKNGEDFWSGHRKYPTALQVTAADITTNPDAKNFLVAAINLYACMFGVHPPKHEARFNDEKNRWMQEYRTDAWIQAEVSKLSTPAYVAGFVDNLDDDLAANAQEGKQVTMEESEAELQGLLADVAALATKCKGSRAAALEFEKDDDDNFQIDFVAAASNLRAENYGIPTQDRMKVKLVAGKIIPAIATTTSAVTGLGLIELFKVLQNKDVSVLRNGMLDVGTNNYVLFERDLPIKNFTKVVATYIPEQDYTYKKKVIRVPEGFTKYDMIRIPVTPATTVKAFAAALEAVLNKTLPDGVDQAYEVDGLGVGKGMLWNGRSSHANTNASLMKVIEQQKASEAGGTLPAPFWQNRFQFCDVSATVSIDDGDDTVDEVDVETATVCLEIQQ

[3] = target: Sialic acid-binding Ig-like lectin 9 (Homo sapiens) (UniProt Q9Y336); experiment: Hs-Siglec9 ALPHAscreen SOP 20170721; conditions: 10 µM
Chain of Sialic acid-binding Ig-like lectin 9 (Homo sapiens) (Q9Y336 whole entry): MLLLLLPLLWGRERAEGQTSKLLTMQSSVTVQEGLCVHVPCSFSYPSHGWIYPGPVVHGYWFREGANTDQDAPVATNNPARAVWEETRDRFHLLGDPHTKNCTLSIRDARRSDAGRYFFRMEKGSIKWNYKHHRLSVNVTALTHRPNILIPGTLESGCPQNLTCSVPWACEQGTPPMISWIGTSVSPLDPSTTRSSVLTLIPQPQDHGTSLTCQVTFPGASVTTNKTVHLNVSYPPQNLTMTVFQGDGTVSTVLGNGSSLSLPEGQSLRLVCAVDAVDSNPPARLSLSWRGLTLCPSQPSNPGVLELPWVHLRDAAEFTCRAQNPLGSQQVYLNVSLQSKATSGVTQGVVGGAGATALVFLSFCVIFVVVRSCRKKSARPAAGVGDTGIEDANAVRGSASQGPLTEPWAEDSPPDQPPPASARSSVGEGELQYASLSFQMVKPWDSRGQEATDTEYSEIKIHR

Trypanosoma cruzi = experiment: Trypanosoma cruzi phosphomannomutase and mannose-1-phosphate guanylyltransferase assay; assay type: functional; conditions: 10 µM
[4] = target: T2, Arginase-2, mitochondrial (Homo sapiens) (UniProt P78540); experiment: in vitro enzyme assay to detect the production of urea directly proportional to the activity of Arginase II; assay type: functional; conditions: 33.3 µM; further: in the data most compounds retested in dose-response had high values
T2 sequence (whole entry): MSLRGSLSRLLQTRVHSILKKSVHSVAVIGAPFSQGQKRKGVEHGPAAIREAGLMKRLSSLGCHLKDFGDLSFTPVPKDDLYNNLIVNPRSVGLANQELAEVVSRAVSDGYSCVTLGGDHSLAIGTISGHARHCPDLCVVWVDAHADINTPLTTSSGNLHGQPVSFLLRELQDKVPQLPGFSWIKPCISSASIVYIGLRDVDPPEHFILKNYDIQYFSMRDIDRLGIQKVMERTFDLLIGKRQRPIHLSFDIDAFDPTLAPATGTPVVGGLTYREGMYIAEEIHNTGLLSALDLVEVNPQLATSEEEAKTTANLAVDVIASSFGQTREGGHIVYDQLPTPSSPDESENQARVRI

[5] = target: T3, Proteasome subunit beta (Trypanosoma cruzi) (UniProt O96673); experiment: Trypanosoma cruzi proteasome chymotrypsin-like activity (TcProtChymo) assay.; further: in the data most compounds retested in dose-response had high values; assay type: functional; conditions: 9.37 µM
T3 sequence (whole entry): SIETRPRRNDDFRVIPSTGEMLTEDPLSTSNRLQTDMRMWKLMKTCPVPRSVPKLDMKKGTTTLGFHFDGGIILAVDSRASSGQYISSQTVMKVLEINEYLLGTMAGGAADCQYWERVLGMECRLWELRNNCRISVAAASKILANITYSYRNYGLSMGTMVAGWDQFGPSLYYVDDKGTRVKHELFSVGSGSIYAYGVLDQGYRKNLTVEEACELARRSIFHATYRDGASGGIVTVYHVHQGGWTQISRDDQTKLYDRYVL

Homo sapiens = species: Homo sapiens; experiment: To identify inhibition of the IFN signalling (Jak-Stat) pathway via expression of an eGFP reporter gene under the control of an IFN-stimulated response element (ISRE) containing MxA promoter.; assay type: functional; conditions: 30 µM
[6] = target: T4, Tyrosyl-tRNA synthetase, putative (Trypanosoma cruzi (strain CL Brener)) (UniProt Q4DSP6); experiment: Trypanosoma cruzi tyrosyl tRNA synthetase (TcYRS) _High Tyrosine SOP; assay type: functional; conditions: 30 µM; further: in the data most compounds retested in dose-response had high values
T4 sequence (whole entry): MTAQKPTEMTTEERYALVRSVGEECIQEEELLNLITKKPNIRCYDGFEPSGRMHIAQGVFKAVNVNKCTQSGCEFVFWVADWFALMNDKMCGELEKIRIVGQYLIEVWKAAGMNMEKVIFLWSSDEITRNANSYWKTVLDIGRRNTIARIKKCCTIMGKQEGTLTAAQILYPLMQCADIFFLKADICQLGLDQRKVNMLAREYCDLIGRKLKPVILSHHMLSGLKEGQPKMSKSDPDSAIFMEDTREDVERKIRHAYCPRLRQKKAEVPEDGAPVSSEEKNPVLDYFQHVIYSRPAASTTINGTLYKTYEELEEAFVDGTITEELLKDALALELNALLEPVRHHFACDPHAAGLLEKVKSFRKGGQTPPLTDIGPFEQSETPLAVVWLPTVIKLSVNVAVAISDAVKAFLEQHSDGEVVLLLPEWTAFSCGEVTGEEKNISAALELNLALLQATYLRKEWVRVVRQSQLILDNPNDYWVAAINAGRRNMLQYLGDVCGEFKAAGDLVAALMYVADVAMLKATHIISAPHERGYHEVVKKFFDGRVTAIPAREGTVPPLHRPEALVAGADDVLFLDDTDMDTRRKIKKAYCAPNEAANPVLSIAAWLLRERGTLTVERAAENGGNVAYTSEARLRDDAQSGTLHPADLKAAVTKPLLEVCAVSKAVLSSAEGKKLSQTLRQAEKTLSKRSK

[7] = target: T4, Tyrosyl-tRNA synthetase, putative (Trypanosoma cruzi (strain CL Brener)); experiment: Trypanosoma cruzi tyrosyl tRNA synthetase (TcYRS) SOP; assay type: functional; conditions: 30 µM
[8] = target: Chromo domain-containing protein 1 (Saccharomyces cerevisiae (strain ATCC 204508 / S288c) (Baker's yeast)) (UniProt P32657); experiment: ScCHD-1 Enzyme Inhibition Assay; assay type: functional; conditions: 30 µM; further: in the data most compounds retested in dose-response had high values
Chain of Chromo domain-containing protein 1 (Saccharomyces cerevisiae (strain ATCC 204508 / S288c) (Baker's yeast)) (P32657 whole entry, the tested form may be a part): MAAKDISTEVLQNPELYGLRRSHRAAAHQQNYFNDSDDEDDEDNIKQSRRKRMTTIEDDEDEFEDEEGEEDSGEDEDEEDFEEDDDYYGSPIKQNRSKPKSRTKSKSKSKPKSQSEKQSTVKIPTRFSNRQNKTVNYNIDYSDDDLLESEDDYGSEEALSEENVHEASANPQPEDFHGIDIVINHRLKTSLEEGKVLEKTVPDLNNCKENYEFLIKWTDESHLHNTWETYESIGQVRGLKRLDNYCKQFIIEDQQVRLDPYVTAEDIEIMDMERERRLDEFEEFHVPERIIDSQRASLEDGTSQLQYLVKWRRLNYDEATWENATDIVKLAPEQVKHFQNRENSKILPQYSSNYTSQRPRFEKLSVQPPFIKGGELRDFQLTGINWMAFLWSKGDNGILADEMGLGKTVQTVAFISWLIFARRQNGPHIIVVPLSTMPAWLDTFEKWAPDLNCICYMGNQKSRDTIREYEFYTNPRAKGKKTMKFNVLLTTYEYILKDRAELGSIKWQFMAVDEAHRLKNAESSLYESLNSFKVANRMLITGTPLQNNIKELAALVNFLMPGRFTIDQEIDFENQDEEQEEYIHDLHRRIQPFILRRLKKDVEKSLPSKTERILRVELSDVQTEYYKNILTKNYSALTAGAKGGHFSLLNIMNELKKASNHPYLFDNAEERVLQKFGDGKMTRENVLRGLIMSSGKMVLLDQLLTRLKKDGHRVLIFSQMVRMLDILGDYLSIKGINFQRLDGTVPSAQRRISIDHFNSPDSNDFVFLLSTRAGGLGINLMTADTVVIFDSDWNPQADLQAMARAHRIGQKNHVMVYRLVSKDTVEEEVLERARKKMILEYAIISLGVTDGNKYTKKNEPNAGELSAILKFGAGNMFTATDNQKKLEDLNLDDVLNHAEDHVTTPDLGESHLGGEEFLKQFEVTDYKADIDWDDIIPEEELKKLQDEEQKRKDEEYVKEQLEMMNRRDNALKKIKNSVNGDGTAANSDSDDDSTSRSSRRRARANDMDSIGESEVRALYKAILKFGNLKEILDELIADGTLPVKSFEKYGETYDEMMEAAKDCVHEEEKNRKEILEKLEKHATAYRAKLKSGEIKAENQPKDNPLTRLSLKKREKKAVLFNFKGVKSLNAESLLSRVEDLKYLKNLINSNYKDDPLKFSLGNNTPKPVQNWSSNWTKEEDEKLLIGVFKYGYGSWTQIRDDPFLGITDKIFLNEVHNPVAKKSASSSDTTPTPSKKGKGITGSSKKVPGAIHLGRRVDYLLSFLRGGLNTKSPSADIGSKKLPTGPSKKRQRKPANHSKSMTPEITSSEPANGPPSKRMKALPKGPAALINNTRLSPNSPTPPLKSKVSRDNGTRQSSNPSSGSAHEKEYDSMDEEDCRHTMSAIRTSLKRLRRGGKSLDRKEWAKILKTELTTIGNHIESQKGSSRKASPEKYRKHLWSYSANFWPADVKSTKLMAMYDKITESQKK

Chain of Protein translocase subunit SecA (Escherichia coli (strain K12)) (P10408 whole entry): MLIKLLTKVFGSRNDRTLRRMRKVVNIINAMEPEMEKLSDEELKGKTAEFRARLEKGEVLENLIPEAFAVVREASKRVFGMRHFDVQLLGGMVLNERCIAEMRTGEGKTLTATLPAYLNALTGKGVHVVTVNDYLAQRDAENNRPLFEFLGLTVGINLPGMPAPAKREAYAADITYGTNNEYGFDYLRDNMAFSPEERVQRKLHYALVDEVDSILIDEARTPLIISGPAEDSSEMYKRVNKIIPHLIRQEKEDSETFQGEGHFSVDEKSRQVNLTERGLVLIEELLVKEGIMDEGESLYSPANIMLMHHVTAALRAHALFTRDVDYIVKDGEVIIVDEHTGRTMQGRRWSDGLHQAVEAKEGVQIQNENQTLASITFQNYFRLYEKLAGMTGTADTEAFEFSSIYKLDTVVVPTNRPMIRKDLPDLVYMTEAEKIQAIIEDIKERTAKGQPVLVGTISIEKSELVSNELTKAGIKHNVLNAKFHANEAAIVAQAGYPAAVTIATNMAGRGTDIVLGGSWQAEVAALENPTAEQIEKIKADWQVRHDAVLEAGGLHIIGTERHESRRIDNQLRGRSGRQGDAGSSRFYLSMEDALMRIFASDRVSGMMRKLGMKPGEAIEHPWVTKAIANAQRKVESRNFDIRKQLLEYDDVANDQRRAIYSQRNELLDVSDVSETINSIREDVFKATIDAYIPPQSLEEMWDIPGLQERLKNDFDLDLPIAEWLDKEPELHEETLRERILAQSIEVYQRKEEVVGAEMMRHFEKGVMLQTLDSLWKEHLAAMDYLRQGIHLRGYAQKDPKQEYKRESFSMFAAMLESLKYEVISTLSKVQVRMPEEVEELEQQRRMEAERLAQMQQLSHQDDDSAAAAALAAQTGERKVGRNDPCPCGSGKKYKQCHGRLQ

Row | Compound | Percent Effect [1] [%] | Percent Effect [2] [%] | Percent Effect [3] [%] | Percent Effect (Trypanosoma cruzi) [%] | Percent Effect [4] [%] | Percent Effect [5] [%] | Percent Effect (Homo sapiens) [%] | Percent Effect [6] [%] | Percent Effect [7] [%] | Percent Effect [8] [%]
1 | CCn1cnnc1CNC(=O)N1CCC(C(=O)NC)CC1 | -5.88 | 5.33 | 0.795 | -4.42 | -2.66 | 1.78 | 10.8 | -0.526 | 2.56 | -6.68
2 | Cc1ccc(NC(=O)C2CSCN2C(=O)c2cnccn2)c(C)c1 (stereo not given) | -4.93 | 7.69 | -2.1 | -4.6 | 6.15 | 1.11 | 26.2 | 3.35 | 10.8 | -1.89
3 | Cc1ccc2oc(C(=O)N3CCCC(n4nc(C)cc4C)C3)cc2n1 (stereo not given) | -4.01 | 10.3 | 6.58 | 0.845 | 1.23 | 4.01 | -2.91 | 4.31 | 13.2 | 3.09
4 | CC(C)n1ccnc1CN1CCCN(C(=O)c2cccnc2O)CC1 | -4.65 | 15.4 | -20.6 | 5.54 | 1.64 | 14.9 | -7.69 | 10.1 | 22.9 | -5.81
5 | Cc1ccccc1CN(C)Cc1nc2c(cnn2C)c(=O)[nH]1 | -0.754 | 10.3 | -3.07 | 1.41 | -0.82 | 16.8 | 7.6 | 8.13 | 18.1 | -3.59
6 | Cc1c[nH]nc1C1CCCCN1C(=O)Cn1cc(Cl)cn1 (stereo not given) | -0.928 | 14.7 | -3.24 | -2.96 | 3.1 | 15.1 | 7.7 | 3.17 | 10 | -20.3
7 | CNC(=O)CN(C)c1nc(-c2ccncc2)nc2c1CCN(C(C)=O)C2 | -7.13 | 0 | 0.927 | -1.07 | 2.45 | 9.59 | -4.34 | 1.6 | 7.32 | -3.67
8 | CC(=O)N1CCCN(CC(C)(O)c2cccc(C(F)(F)F)c2)CC1 (stereo not given) | -3.98 | 10.4 | 8.53 | 2.42 | -7.99 | 3.51 | -6.46 | 6.86 | 16.5 | -9.58
9 | Cc1occc1C(=O)N1CCC2(CCC(C(=O)NCC3CC3)O2)CC1 (stereo not given) | -0.841 | 19.5 | 1.13 | -0.75 | 1.83 | 13 | 6.84 | 11.6 | 20 | -4.43
10 | CC(C)NC(=O)[C@@H](NC(=O)N1CCN(c2ccc(Cl)cc2)CC1)C(C)C | -9.49 | -5.41 | -0.377 | -3.78 | -3.85 | 12.2 | 31.6 | 0.532 | -4.88 | -2.5
11 | Cc1noc(C)c1CN(C)C(=O)NC1CCN(C2CC2)CC1 | -1.46 | 2.56 | 0.345 | 2.91 | -0.82 | -3.84 | -6.08 | 2.39 | 8.43 | 3.21
